Source: PubChem BioAssay AID1851 (National Center for Advancing Translational Sciences (NCATS), 2009)
Where “and” joins values, the source holds several entries; their conditions need not be identical. Identical values can stand only once. Among all 16,000 compounds or so, about 2,600 (16%) were called active. About 20% were inconclusive and are not listed. A selection follows. A number with no mark means an inactive call. The call rests on the fitted dose curve; in most records, active means well fitted curve in the direction sought with a large enough effect; inconclusive means small, poorly fitted or top-dose-only effect, or effect the other way; inactive means no such curve, though single readings can be large or run the other way.

Biological target: Cytochrome P450 2D6 (Homo sapiens) (UniProt P10635)
Assay: Cytochrome panel assay with activity outcomes
Settings: recombinant CYP, pro-luciferin dealkylation, luminescence, p450-cyp2d6; series mostly up to 57.1 µM; activity, negative = inhibition: at the top concentration
On the % scale 0 is the no-effect control and ±100 the full control effect.

Sequence of Cytochrome P450 2D6 (Homo sapiens) (P10635 whole entry, looked up): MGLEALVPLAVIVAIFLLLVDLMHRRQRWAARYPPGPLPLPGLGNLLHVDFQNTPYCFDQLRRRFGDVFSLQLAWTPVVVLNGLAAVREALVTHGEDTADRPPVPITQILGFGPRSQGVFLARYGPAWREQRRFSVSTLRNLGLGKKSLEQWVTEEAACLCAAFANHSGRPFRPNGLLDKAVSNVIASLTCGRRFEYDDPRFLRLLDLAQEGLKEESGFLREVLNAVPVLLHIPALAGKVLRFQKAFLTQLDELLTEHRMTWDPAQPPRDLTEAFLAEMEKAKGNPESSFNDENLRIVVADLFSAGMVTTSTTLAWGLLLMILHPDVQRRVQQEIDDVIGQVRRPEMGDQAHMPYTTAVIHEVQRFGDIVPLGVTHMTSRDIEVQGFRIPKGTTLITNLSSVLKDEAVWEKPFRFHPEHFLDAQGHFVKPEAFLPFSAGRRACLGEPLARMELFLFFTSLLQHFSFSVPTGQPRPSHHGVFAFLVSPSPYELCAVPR

SMILES	activity, negative = inhibition	AC50
CN(C)Cc1ccccc1-c1nccc(NCc2cccs2)n1		1.58 µM (active)
Cc1ccc(C2/C(=C(/O)c3ccc(Cl)cc3)C(=O)C(=O)N2CC2CCCO2)o1 (stereo not given)	-29.8%	
CC(Sc1ccc2c(c1)OCCO2)C(=O)Nc1ncc(Cl)cc1Cl (stereo not given)		12.6 µM (active)
COc1ccc2c(c1OC)C(=O)O[C@@H]2[C@H]1c2c(cc3c(c2OC)OCO3)CCN1C	0.746%	
CC(C)NC(=O)/C(=N\O)c1ccccc1	10.4%	
Nc1nc(Sc2ccc([N+](=O)[O-])c3nonc23)c2[nH]cnc2n1	3.81% [at 11.4 µM]	
CCOc1ccc(CCNC(=O)C2CCN(S(=O)(=O)CC)CC2)cc1OCC	-2.78%	
Cc1cc(N)n2ncc(-c3ccc(Cl)cc3)c2n1	3.39%	
Cc1nc(NC(=O)c2ccccc2)sc1-c1csc(Nc2cccc(Cl)c2)n1		10 µM (active)
Cc1cccc(NC(=S)N(CCc2nc3cc(C)c(C)cc3[nH]2)Cc2cccnc2)c1		3.16 µM (active)
O=C(c1ccccc1)N(Cc1ccco1)C1CCS(=O)(=O)C1 (stereo not given)	0.77%	
CCCn1c2c(c(O)c(C(=O)NCc3ccccc3)c1=O)CCCC2		10 µM (active)
CCOC(=O)c1ccc(NC(=O)COc2ccccc2OC)cc1	-1.48%	
CN1CCc2cc(NC(=O)Nc3cccnc3)ccc21		25.1 µM (active)
CCC(C)NC(=O)c1ccccc1NC(=O)Nc1ccccc1 (stereo not given)	3.52%	
O=C(NC(=S)Nc1ccc(C(=O)N2CCOCC2)cc1)c1ccc([N+](=O)[O-])cc1	17.4%	
Cc1ccc(OCCCN2C(=O)C(=O)c3cccc(C)c32)cc1		14.1 µM (active)
Nc1nc(-c2ccccc2)c(-c2ccccc2)c(-c2nc(N)nc(-c3ccccc3)c2-c2ccccc2)n1	-0.539% [at 11.4 µM]	
O=C(O)CSc1cc(-c2ccccc2)nc2ccccc12	3.96% [at 11.4 µM]	
COc1ccc2c3c([nH]c2c1)[C@H]1C[C@@H]2[C@@H](C[C@@H](O)[C@H](OC)[C@H]2C(=O)O)CN1CC3	7.15% [at 11.4 µM]	
CN1CCN(c2ncnc3ccc(-c4cccc(NS(C)(=O)=O)c4)cc23)CC1	3.66%	
c1cncc(-c2cc(-n3ccnc3)ncn2)c1		15.8 µM (active)
Cc1cc2nc(C3CCCN(C(=S)Nc4ccccc4)C3)[nH]c2cc1C (stereo not given)	-7.35%	
CC(=O)/C(=N\N=C(N)N)c1ccccc1	-4.42% [at 11.4 µM]	

SMILES	activity, negative = inhibition	AC50
FC(F)(F)c1ccc(/C=N/N2CCN(Cc3cccc4ccccc34)CC2)cc1	-19.8%	
CCOc1nc(NC(C)C)nc(NC(C)C)n1	2.84%	
CCC(CC)C(=O)Nc1c2c(nn1-c1ccc(OC)cc1)CS(=O)(=O)C2	13.1%	
CC(=O)NCCNc1ncncc1-c1ccccc1C	-17.1%	
C=CCSc1nc(C)cc(/C=C\c2ccccc2)c1C#N		2.82 µM (active)
CC1(C)CC(NCc2ccc3c(c2)OCO3)CCO1 (stereo not given)		0.631 µM (active)
O=C1/C(=C/c2cccnc2)SC(=S)N1Cc1ccco1	-20.9% [at 11.4 µM]	
CCCCOc1cc(C[C@@H]2CNC(=O)N2)ccc1OC	4.47%	
O=c1c(CCc2ccccc2)nc2cnc(Oc3ccccc3)nc2n1C1CC1	-18.6%	
O=C(NNC(=O)C1CCN(S(=O)(=O)c2ccc(Cl)cc2)CC1)c1ccc(Cl)cc1	-4.04%	
COc1cc(CC(=O)O)c(C(C)=O)cc1OC	-1.85%	
O=C(O)c1ccccc1C1c2ccccc2Oc2ccccc21	-7.56% [at 11.4 µM]	
CCOc1ccc2nc(N3CCCCCC3)sc2c1		1 µM (active)
COC(=O)[C@@]1(Cc2ccc(F)cc2)[C@H]2c3cc(C(=O)N4CCCC4)n(Cc4ccc(Cl)c(C(F)(F)F)c4)c3C[C@H]2CN1C(=O)c1ccccc1	5.7%	
c1ccc2cc(C3=NCCN3)ncc2c1		inactive
COc1ccc(-n2c(=O)c(-c3cccs3)nc3cnc(Oc4ccccc4)nc32)cc1	-0.534%	
CO[C@H]1COC(=O)CCC[C@H](C)[C@@H](OC)COC(=O)C/C=C\[C@@H]1C	-0.797% [at 11.4 µM]	
CCOC(=O)C1=C(c2ccccc2)N=c2s/c(=C\c3cc(OC)c(OC)c(OC)c3)c(=O)n2C1c1cccs1 (stereo not given)	24.8%	
CC1CC(=O)c2cnc(N)nc2C1 (stereo not given)	-2.38%	
CN(C)CCn1c(CO)nc2c1c(=O)n(C)c(=O)n2C	-1.53% [at 11.4 µM]	
CC(C)CN1CC[C@@]2(CCCN(S(=O)(=O)c3ccccc3)C2)C1		0.501 µM (active)
O=C(O)[C@H](CCc1ccccc1)N1C(=O)c2ccccc2C1=O	15.2% [at 11.4 µM]	
N#Cc1nc(COc2ccccc2Cl)oc1NCc1ccco1		2.82 µM (active)
O=c1cnc2cnc(Oc3ccccc3)nc2n1C1CC1	-9.03%	

SMILES	activity, negative = inhibition	AC50
CN(C)c1ncc2ncc(=O)n(CCC#N)c2n1		inactive
CC(C)C12CN3CC(C(C)C)(CN(C1)C3c1ccco1)C2=O (stereo not given)	-6.44%	
N#C/C(=C/c1cccc(C(F)(F)F)c1)c1nc(CCN2C(=O)c3ccccc3C2=O)cs1	-10.9%	
O=c1c[n+](CCCC[n+]2cc(=O)o[nH]2)[nH]o1	-2.36% [at 11.4 µM]	
Cc1c(NC(=S)N/N=C/c2ccc(O)cc2)c(=O)n(-c2ccccc2)n1C	4.58%	
CC1Cc2ccccc2N1C(=O)CSc1nnnn1C(C)C (stereo not given)	-0.323%	
CC(=O)Nc1nnc(SCc2ccc(F)cc2)s1	-0.935%	
O=C(COc1ccccc1Cl)Nc1cc(Cl)ccc1Oc1ccccc1	-7.9%	
O=C(c1cnccn1)N1CCC2(CCCN(c3ccccc3)C2)CC1	-6.98%	
CCC(=O)Nc1nonc1-c1nc2ccccc2n1N(C(=O)CC)C(=O)CC	2.61%	
Cc1cccc(-n2ncc3c(Nc4c(C)n(C)n(-c5ccccc5)c4=O)ncnc32)c1	3.47%	
Cc1cccc(OC(=O)CN2C(=O)C3C4CCC(C4)C3C2=O)c1C (stereo not given)	7.11%	
c1cncc(-c2cccnc2)c1	-3.3%	
CCOC(=O)CSc1n[nH]c(NC(=O)c2ccccc2)n1	-2.06%	
CCN(CC)C(=O)CSc1nc(O)cc(=O)n1CC	-3.51%	
Nc1cccc2cc(S(=O)(=O)Nc3ccc(C(=O)O)cc3)ccc12	4.25% [at 11.4 µM]	
CC(C)(C)N1C(=O)[C@H]2[C@H]3[C@H](O)[C@H](O)C/C(=N/NC(=O)OCc4ccccc4)[C@@H]3CC[C@@H]2C1=O	-18.8% [at 11.4 µM]	
N#Cc1cccc(NC(=O)N2CC[C@@]3(CCCN(C(=O)c4ccncc4)C3)C2)c1	4.68%	
C[C@@]12CCC(=O)C=C1CC[C@H]1[C@@H]2[C@@H](O)C[C@]2(C)[C@@H]1CC[C@@]2(O)C(=O)CO	17% [at 11.4 µM]	
Cc1ccccc1NC(=O)c1cnc(Nc2nc3ccccc3s2)nc1C	4.51%	
O=C(NCc1ccco1)c1ccccc1NS(=O)(=O)c1ccc(Br)s1	-22.3%	
CN(Cc1ccco1)c1cc(-c2ccccc2Cl)ncn1	-15.6%	
O=S(=O)(O)c1ccc(-c2nnc(-c3ccccn3)nc2-c2ccc(S(=O)(=O)O)o2)o1	16.6% [at 11.4 µM]	
COC(=O)c1ccccc1-c1ccc(/C=C2\C(=O)N(c3ccccc3)N=C2c2ccccc2)o1	-3.39%	

SMILES	activity, negative = inhibition	AC50
COc1ccccc1-c1ccc2ncnc(Nc3ccccc3)c2c1		10 µM (active)
CN(C)Cc1ccccc1-c1nc(NCc2cccs2)c2ccccc2n1		20 µM (active)
NNCCc1ccccc1		6.31 µM (active) and 2.51 µM (active)
CN(C)C(=O)c1ccc(-c2nc(Nc3ccncc3)c3ccccc3n2)cc1	-6.54%	
COC(=O)[C@@H]1O[C@@H](c2c(OC)c(OC)c(C)c(OC)c2OC)[C@H](C)[C@@H](O)[C@@H]1C	15.2% [at 11.4 µM]	
Cc1cccc(CN2CCN(CC(=O)O)C2=O)c1	-7.44%	
CC(C)c1ccc(C2C(C#N)=C(N)N3C(=C2C#N)Sc2ccccc23)cc1 (stereo not given)	9.18%	
COc1cc(C(=O)NCC(c2cccnc2)N2CCN(C)CC2)cc(OC)c1OC (stereo not given)		inactive
CCOc1cc(/C=C2/C(=O)N(c3ccccc3)N=C2C)ccc1OC(=O)c1ccco1	-25.2%	
NCCNC(=S)S	-18.7% [at 11.4 µM]	
CCCC1(C(=O)OC)C=C2C(=C(C(C)C)C(=O)C2C)CN1 (stereo not given)	-14.3%	
CSCC[C@@H]1NC(=O)C/C=C\[C@@H](C)COC(=O)[C@@H](C)COC1=O	16.4% [at 11.4 µM]	
Cc1ccc(C2Nc3ccccc3C(=O)N2Cc2ccco2)cc1 (stereo not given)	-19%	
Cc1ccc(N=CC2=C(O)CC(c3ccco3)CC2=O)cc1 (stereo not given)		inactive
CCCc1ccc(C2C3=C(CC(C)(C)CC3=O)NC3=C2C(=O)c2ccccc23)cc1 (stereo not given)	3.78%	
Cc1cccc(CNc2ncnc3ccc(-c4ccoc4)cc23)c1		10 µM (active)
CN(C)c1ncc2nc(-c3ccccc3)c(=O)n(CCc3ccccc3)c2n1	-2.25%	
O=C(/C=C/c1ccc2c(c1)OCO2)NCCSCc1cccc(Cl)c1		0.355 µM (active)
CN1CCN(CCCNC(=O)c2ccc(CSCc3cccc(Cl)c3)o2)CC1		10 µM (active)
CC1(C)CCCN(C(=O)N2c3ccccc3Sc3ccccc32)C1	3.85%	
O=C(O)c1ccc(SSc2ccc(C(=O)O)cn2)nc1	-10.6% [at 11.4 µM]	
CCNC(=O)CSc1nnc(C2CC2)n1-c1ccccc1	12.1%	
CCN(CC)C(=O)N1CCN(C)CC1	2.61% [at 25.6 µM]	
